# TDP1 cell CPT = qHTS for Inhibitors of human tyrosyl-DNA phosphodiesterase 1 (TDP1): qHTS in cells in presence of CPT | chicken DT40 Tdp1-/-;hTDP1 cells + 20 nM CPT, ATP luminescence, 48 h | Potency, µM (series often up to 46.2 µM), for inactives: at the highest dose activity change, negative = growth inhibition, hits mostly inhibitors | actives 12% (n = 420,000); also: nearly all actives have a fitted effect of over 55% in size
#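 Cell growth measured by CellTiter-Glo luminescence after a minimum 48 h, 37 C compound exposure with 20 nM CPT in Tdp1-knockout DT40 cells stably expressing hTDP1, seeded 400/well; qHTS titration format.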
# DT40 TDP1 no CPT = qHTS for Inhibitors of human tyrosyl-DNA phosphodiesterase 1 (TDP1): qHTS in cells in absence of CPT. DT40 Tdp1-/- hTDP1 cells, no CPT, ATP luminescence, 48 h. Potency, µM (highest dose often 46.2 µM), for the others: at the highest dose activity change, negative = growth inhibition, actives largely listed as inhibitors. actives 15% (n = 420,000). AID 686978, 2013; also: nearly all actives have a fitted effect of over 55% in size
#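 Cells were dispensed at 400 per well, compounds added by pin tool, plates incubated ≥48 hr at 37 °C, then CellTiter-Glo added for 30 min at room temperature before luminescence reading. Line: DT40 Tdp1-/- complemented with hTDP1; camptothecin omitted.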
# HT1080 IDH1KD tx = qHTS for induction of synthetic lethality in tumor cells producing 2HG: qHTS for the HT-1080-IDH1KD cell line; AID 686971, 2013; HT-1080 IDH1 knockdown viability, ATP luminescence, 48 h; Potency, µM (series often up to 46.1 µM), without a hit: at the top dose activity, negative = toxicity, most hits filed as cytotoxic; actives 2% (n = 360,000);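 also: 0% = DMSO wells and -100% = cell-free medium wells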
#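 After a 2 h attachment period, IDH1KD HT-1080 cells took pin-transferred compound for 48 h at 37 °C; ATP-based luminescence after 10 min room-temperature reagent incubation reported viability.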
# KB-V1 MDR tox = qHTS assay for MDR1-selective chemotherapeutics: Primary screen using the drug-selected MDR subline cells KB-V1; Potency, µM (titrated, usually from 46.1 µM), actives largely listed as cytotoxic; KB-V1 MDR cells viability, CellTiter-Glo, 72 h; actives 3.4% (n = 400,000); AID 1347076, 2019; also: nearly all actives have a fitted effect of over 60% in size
#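 qHTS viability screen in drug-selected KB-V1 MDR cells: 72 h compound treatment at 37 degrees C, ATP luminescence end point.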
# HT1080-NT tox = qHTS for induction of synthetic lethality in tumor cells producing 2HG: qHTS for the HT-1080-NT fibrosarcoma cell line | AID 686970, 2013 | HT-1080-NT fibrosarcoma viability, CellTiter-Glo ATP luminescence, 48 h | Potency, µM (doses to about 46.1 µM), for inactives: top-dose activity, negative = less viability, hits mostly cytotoxic | actives 1.6% (n = 360,000);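 also: NT is the 2HG producing partner of a matched IDH1 knockdown line; 0% = DMSO-treated cells and -100% = media-only wells without cells; nearly all actives have a fitted effect of over 55% in size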
#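 Read-out is CellTiter-Glo luminescence after 10 minutes at room temperature, following 48 hours' compound treatment of HT-1080-NT cells (750 cells/well, RPMI, 5% FBS, 37 degrees C).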
# KB-3-1 cytotox = qHTS assay for MDR1-selective chemotherapeutics: Primary screen using the parental adenocarcinoma cell KB-3-1; KB-3-1 viability, CellTiter-Glo ATP luminescence, 72 h; Potency, µM (top dose mostly 46.1 µM), most hits filed as cytotoxic; actives 1.4% (n = 400,000); AID 1347075, 2019; also: nearly all actives have a fitted effect of over 60% in size
#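 Using CellTiter-Glo luminescence, growth of non-resistant KB-3-1 adenocarcinoma cells is assessed 72 h after pin-tool compound addition at 37 °C. Normalized responses across the concentration series yield fitted curves.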
# The depositor's hits bear a star; i = inactive; ? = inconclusive; . = no result shown. Sampled rows, rich in hits. Any-hit rate of the full collection: about 19%. Calls follow the shape of the dose curve; as a rule, active = well fitted curve in the direction sought with a large enough effect; inconclusive = small, poorly fitted or top-dose-only effect, or another doubt; inactive = no such curve, though single readings can be large; an effect the other way counts as inactive or inconclusive. Unless noted, % is scaled to controls: 0 for no effect and ±100 for the full control effect; potency is read from the fitted curve at half-maximal effect.
SMILES,TDP1 cell CPT,DT40 TDP1 no CPT,HT1080 IDH1KD tx,KB-V1 MDR tox,HT1080-NT tox,KB-3-1 cytotox
C#CCNC(=O)C[C@@H]1C[C@@]2(C(=O)OC)CCCCC=C2N(Cc2cccc3ccccc23)C1=O,?,?,?,i,-22%,i
CCn1c(=O)cc(SCC(=O)NCc2ccc(Cl)cc2)c2ccccc21,10µM*,21µM*,.,i,.,i
CCOc1ccc(Nc2nc(N)nc(CSC(=S)N3CCN(c4ccccc4)CC3)n2)cc1,15µM*,18µM*,-9%,i,-11%,?
COc1ccccc1NC(=O)C(CC(C)C)NC(=O)C1CCCCC1 (configuration not stated),-4%,?,-2%,4.1µM*,3%,i
CC(=O)Nc1nonc1-c1nnc(SCc2ccc(F)cc2Cl)n1C,?,15µM*,.,i,.,i
Cc1cc2oc(C(=O)Nc3sc4c(c3C(=O)NCC3CCCO3)CCCC4)cc(=O)c2cc1C (configuration not stated),-1%,-3%,.,i,.,i
CC(C)(C)c1ccc(C(=O)NC(=S)NCc2cccnc2)cc1,16µM*,18µM*,-15%,?,-9%,i
C=C1CC2(CC(c3ccccc3)OC(c3ccccc3)C2)OC1=O (configuration not stated),1.8µM*,2.6µM*,16µM*,?,?,?
Cn1c(N2CCN(C(=O)Nc3ccc(F)cc3)CC2)nc2ccccc21,-2%,-17%,19%,18µM*,22%,i
O=C(COc1ccccc1)N(CCc1ccccc1)c1nc(-c2ccc(F)cc2)cs1,-23%,?,21%,15µM*,19%,i
O=C(CCCN1C(=O)/C(=C\c2cccs2)SC1=S)Nc1ccccn1,?,16µM*,-8%,?,1%,i
CCCNC(=O)C1(C)CCCN(C(=O)c2cccc(OC(F)(F)F)c2)C1 (configuration not stated),-26%,?,1%,i,0%,i
Cc1ccc(Cl)cc1NS(=O)(=O)c1ccccc1,-6%,?,-21%,i,-8%,i
O=C(Nc1ccccc1)C1Cc2c(-c3ccc4c(c3)OCO4)ccnc2O1 (configuration not stated),?,?,-12%,i,-14%,i
Cc1ccc2c(Cl)c(C(=O)NCC(c3ccco3)N3CCCC3)sc2c1 (configuration not stated),18µM*,?,-2%,i,0%,i
N#Cc1ccc(OCC(=O)N(C2CCCCC2)C2CCS(=O)(=O)C2)cc1 (configuration not stated),-6%,3%,9%,i,-11%,i
Cc1c(C)n(Cc2ccccc2)c2ccc(C(=O)N3CCN(c4ccc(F)cc4)CC3)cc12,?,16µM*,.,i,.,i
Cc1ccc(OC2CCN(C(=O)C3CCC(=O)N(C4CC4)C3)CC2)cc1 (configuration not stated),-4%,-4%,-2%,i,3%,?
COc1ccc(NC(=O)CN2C(=O)C(C)(C)c3ccccc32)cc1Cl,?,?,.,?,.,i
O=C(CSc1nccn1-c1ccccc1)Nc1nc2ccccc2s1,?,?,.,i,.,i
Cc1nc2ccccc2c(=O)n1CCCO,-18%,-5%,1%,i,-2%,i
COc1ccc(N(CC(=O)NCc2ccco2)S(C)(=O)=O)cc1Cl,15%,-2%,1%,?,8%,i
CCCCN(C)c1c(C)nc2ccc(C(=O)NCCOc3ccc(OC)cc3)cn12,13µM*,18µM*,-24%,i,-1%,i
Cc1ccc2nc(NC(=O)c3ccco3)sc2c1,?,8.2µM*,-25%,i,-22%,i
COc1ccc2c(c1)c1c(c(=O)n(-c3ccccc3C)c(=O)n1C)n2C,-29%,-18%,.,i,.,i
SMILES,TDP1 cell CPT,DT40 TDP1 no CPT,HT1080 IDH1KD tx,KB-V1 MDR tox,HT1080-NT tox,KB-3-1 cytotox
O=C1CC(N(CCc2ccccc2)C(=S)Nc2ccccc2)C(=O)N1c1ccc(Br)cc1 (configuration not stated),16µM*,18µM*,?,?,16µM*,?
CCCNC(=O)C1(C)CCN(Cc2ccc(-c3ccccn3)cc2)C1 (configuration not stated),?,?,1%,i,3%,i
COc1cccc(C2(CC(=O)N3CCCOc4c(cccc4OC)C3)CC(=O)N(C)C2=O)c1 (configuration not stated),6%,-23%,.,.,.,.
Cc1ccc2cccc(NC(=S)NC(=O)c3ccccc3)c2n1,18µM*,?,-4%,?,-18%,i
O=C(O)c1cc2n(n1)C(C(F)(F)F)CC(c1ccco1)N2 (configuration not stated),6%,1%,7%,i,8%,i
CC(C)(C)OC(=O)C[C@@H]1C/C=C\C[C@@H](CC(=O)N(CCO)Cc2ccccc2)C(=O)N[C@H](C(C)(C)C)COC1=O,21µM*,?,7%,i,12%,?
CSc1nsc(SC)c1NC(=O)Nc1ccccn1,16µM*,?,?,15µM*,-25%,i

# Compound activity deposited in PubChem by National Center for Advancing Translational Sciences (NCATS).
